Screens (PubChem)
tim23-1 inh – inhibits growth of tim23-1 mutant yeast; S. cerevisiae tim23-1 growth, BacTiter-Glo luminescence, 24 h; inhibition, % at 20 µM; hit rate 1.3% among 330,000; AID 463212;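 active means growth inhibition of the mutant yeast at or above 50%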;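 further: temperature-sensitive mutant grown at 25 °C; plate controls were DMSO-treated mutant yeast for no effect and medium wells lacking yeast for full effect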
PfHsp90 set2 – inhibits growth of yeast expressing Plasmodium falciparum Hsp90; S. cerevisiae expressing PfHsp90, BacTiter-Glo ATP, 48 h; yeast lacking PDR1 and PDR3 efflux regulators; inhibition, % at 9.4 µM; hit rate 0.32% among 310,000;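 active means every replicate shows inhibition above about 80%, whatever the replicate mean, limit read from the data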;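 further: 0% = DMSO neutral controls and 100% = 20 µM radicicol positive controls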
NLRP3 yeast inh – blocks the NALP3 inflammasome reconstituted in yeast; Yeast reconstituted NLRP3/ASC/caspase-1, beta-gal luminescence, 24 h; inhibition, % at 10 µM; hit rate 0.39% among 330,000;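 active means inhibition of 50% or more; inactive means inhibition below 50%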;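 further: plate controls were induced DMSO wells for no effect and uninduced yeast grown without galactose for full effect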
tim10-1 inh – growth inhibitors of tim10-1 mutant yeast; S. cerevisiae tim10-1 ts strain growth, BacTiter-Glo, 24 h; inhibition, % at 20 µM; hit rate 2.2% among 330,000;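 active means inhibition of at least 40%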;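 further: mutant grown at 25 °C; 0% = DMSO wells with yeast and 100% = wells holding no yeast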
TIM10 inh – TIM10 yeast growth inhibition; inhibition, % at 10 µM; AID 463195; hit rate 1.4% among 330,000; S. cerevisiae TIM10 strain growth, BacTiter-Glo luminescence, 24 h;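 active means inhibition of 40% or more at the single tested concentration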;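 further: wild-type TIM10 isogenic control strain grown at permissive 25 °C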
tim10-1 conf – confirmation of tim10-1 mutant yeast growth inhibitors | S. cerevisiae tim10-1 ts strain growth, BacTiter-Glo, 24 h | shares compounds with tim10-1 inh | inhibition, % at 20 µM | hit rate 56% among 7,400 | AID 463213;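 active means inhibition of yeast growth at or above a set limit in either of two repeat tests at 20 µM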;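 further: tim10-1 mutant grown at permissive 25 °C to find synthetic lethal compounds; 0% = DMSO yeast wells and 100% = medium wells without yeast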
Numbers without * were called inactive. An excerpt weighted towards active compounds, which were near 3.7% of everything screened.

How did Cc1ccc(C(C)(C)C)cc1S(=O)(=O)Nc1nc2ccccc2nc1Cl do in these assays?
tim23-1 inh: 44; PfHsp90 set2: -15; NLRP3 yeast inh: 4; tim10-1 inh: 41*; TIM10 inh: 18; tim10-1 conf: 40*

Results for Cc1cccc(/C=C2\CS/C(=C\c3cccc(C)c3)C2=O)c1 ?
tim23-1 inh: 49; PfHsp90 set2: 3; NLRP3 yeast inh: 15; tim10-1 inh: 44*; TIM10 inh: 24; tim10-1 conf: 36*

What do the screens show for `O=C(O)c1ccc(Cl)c2c1C1C=CCC1C(c1ccccn1)N2` (stereo not given)?
tim23-1 inh: 28; NLRP3 yeast inh: -9; tim10-1 inh: 43*; TIM10 inh: 0; tim10-1 conf: 12

What do the screens show for `Cc1ccc(-c2cc(-c3ccccc3)c(C#N)c(N)n2)o1`?
tim23-1 inh: 19; PfHsp90 set2: 47; NLRP3 yeast inh: 26; tim10-1 inh: 50*; TIM10 inh: 6; tim10-1 conf: 27

What do the screens show for `CCc1ccc(-c2cc(C(=O)N/N=C/c3c[nH]c4ccccc34)[nH]n2)cc1`?
tim23-1 inh: 7; PfHsp90 set2: 35; NLRP3 yeast inh: -3; tim10-1 inh: 9; TIM10 inh: 19

What do the screens show for `COc1ccc([C@H](NC(=O)OC(C)(C)C)C(=O)OC(C)(C)C)cc1`?
tim23-1 inh: 34; PfHsp90 set2: 5; NLRP3 yeast inh: 36; tim10-1 inh: 23; TIM10 inh: 12

How did Cc1c(C(=N)C(C#N)C#N)c(=N)oc2c1ccc1ccccc12 do in these assays?
tim23-1 inh: 20; PfHsp90 set2: 1; NLRP3 yeast inh: 4; tim10-1 inh: 41*; TIM10 inh: 35; tim10-1 conf: 29

How did Cc1ccc(OC(=O)C2CSC3(C)CCC(=O)N23)c(Br)c1 (stereo not given) do in these assays?
tim23-1 inh: 39; PfHsp90 set2: -31; NLRP3 yeast inh: 7; tim10-1 inh: 49*; TIM10 inh: 7; tim10-1 conf: 20

Results for S=c1nc(Cc2ccccc2)[nH]c2ccccc12 ?
tim23-1 inh: 28; PfHsp90 set2: -21; NLRP3 yeast inh: 20; tim10-1 inh: 43*; TIM10 inh: 31; tim10-1 conf: 12

How did CC1=CC(C)(C)Nc2ccc(OC(=O)CN3C(=O)c4ccccc4C3=O)cc21 do in these assays?
tim23-1 inh: 42; PfHsp90 set2: 15; NLRP3 yeast inh: 9; tim10-1 inh: 47*; TIM10 inh: 16; tim10-1 conf: 32*

What do the screens show for `OCc1ccc(O)c2ncccc12`?
tim23-1 inh: -7; PfHsp90 set2: 12; NLRP3 yeast inh: -17; tim10-1 inh: -15; TIM10 inh: -1

Results for CC1([N+](=O)[O-])COC2(OC1)C(=O)Nc1ccccc12 (stereo not given) ?
tim23-1 inh: 9; PfHsp90 set2: -7; NLRP3 yeast inh: 1; tim10-1 inh: 8; TIM10 inh: 5

What do the screens show for `Oc1ccccc1/C=N/Nc1nccnc1Cl`?
tim23-1 inh: 28; NLRP3 yeast inh: 33; tim10-1 inh: 55*; TIM10 inh: 28; tim10-1 conf: 20

What do the screens show for `Nn1c(SCC(=O)Nc2cccnc2Cl)nnc1-c1ccccc1`?
tim23-1 inh: 5; PfHsp90 set2: 6; NLRP3 yeast inh: 18; tim10-1 inh: 2; TIM10 inh: 1

Results for CCN=C1S/C(=C/c2ccc(-c3ccc(F)cc3)o2)C(=O)N1CC ?
tim23-1 inh: 22; PfHsp90 set2: 17; NLRP3 yeast inh: 13; tim10-1 inh: 45*; TIM10 inh: 5; tim10-1 conf: 29*

How did COc1ccc([N+](=O)[O-])cc1NCc1ccccc1C do in these assays?
tim23-1 inh: 34; PfHsp90 set2: 29; NLRP3 yeast inh: 2; tim10-1 inh: 18; TIM10 inh: 13

Results for Fc1ccc(-c2ccnc3nc(N4CCOCC4)nn23)cc1 ?
tim23-1 inh: 1; NLRP3 yeast inh: 4; tim10-1 inh: 26; TIM10 inh: -5

What do the screens show for `CC(=O)Nc1ccc(NC(=O)CSc2nnc(NC(=O)Cc3ccc(F)cc3)s2)cc1`?
tim23-1 inh: -8; PfHsp90 set2: 11; NLRP3 yeast inh: 2; tim10-1 inh: -7; TIM10 inh: 1

Results for CC(=O)c1ccccc1OCc1ccc(S(=O)(=O)Cc2ccccc2)cc1 ?
tim23-1 inh: 23; PfHsp90 set2: -3; NLRP3 yeast inh: 14; tim10-1 inh: 26; TIM10 inh: -9

Results for Cc1cccc(-c2cc(C(=O)Nc3cccnc3)c3ccccc3n2)c1 ?
tim23-1 inh: 43; PfHsp90 set2: 0; NLRP3 yeast inh: 10; tim10-1 inh: 40*; TIM10 inh: 24; tim10-1 conf: 19

Results for Cc1c(O)c(CN2CCCC2)cc2c1oc(=O)c1ccccc12 ?
tim23-1 inh: 20; PfHsp90 set2: 4; NLRP3 yeast inh: 1; tim10-1 inh: 28; TIM10 inh: 21

How did Cc1ccc2cccc(OCCCOc3ccccc3F)c2n1 do in these assays?
tim23-1 inh: 46; PfHsp90 set2: -10; NLRP3 yeast inh: 27; tim10-1 inh: 43*; TIM10 inh: 22; tim10-1 conf: 30

Results for Cn1nnc(NC(=S)NC(=O)c2cccc3c(Br)cccc23)n1 ?
tim23-1 inh: 26; PfHsp90 set2: -16; NLRP3 yeast inh: 41; tim10-1 inh: 51*; TIM10 inh: 18; tim10-1 conf: -12

What do the screens show for `COc1ccc(C(=O)OCC(=O)c2ccc3c(c2)NC(=O)CO3)cc1OC`?
tim23-1 inh: -9; PfHsp90 set2: -9; NLRP3 yeast inh: 7; tim10-1 inh: -11; TIM10 inh: -8

How did NC(=O)[C@H]1CC2(CC(c3cccc(NC(=O)[C@H]4CCC(=O)N4)c3)=NO2)CN1C(=O)c1cc([N+](=O)[O-])cc([N+](=O)[O-])c1 (stereo not given in full) do in these assays?
tim23-1 inh: 4; PfHsp90 set2: -22; NLRP3 yeast inh: 3; tim10-1 inh: 6; TIM10 inh: -2

Results for Cc1ccc(CC(=O)Nc2ccc(F)c([N+](=O)[O-])c2)cc1C ?
tim23-1 inh: 26; PfHsp90 set2: -15; NLRP3 yeast inh: 30; tim10-1 inh: 33; TIM10 inh: 23

How did CC1=Nc2cc(C(=O)N3CCCCC3)ccc2Sc2ccc(C)cc21 do in these assays?
tim23-1 inh: 32; PfHsp90 set2: 20; NLRP3 yeast inh: 11; tim10-1 inh: 45*; TIM10 inh: 10; tim10-1 conf: 0

Results for Cc1c(Cl)cccc1NC(=S)NCc1ccccc1Cl ?
tim23-1 inh: 25; PfHsp90 set2: 0; NLRP3 yeast inh: 37; tim10-1 inh: 38; TIM10 inh: 9

What do the screens show for `CCCCC1SC(N)=NC1=O` (stereo not given)?
PfHsp90 set2: 27
